Reference: PubChem BioAssay (NCI)
The panel holds about 83,000 compounds, 20% with a hit somewhere; the sample as a whole holds those more often.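 Cells were grown in 96-well plates and exposed to the test compound at a single concentration for 48 hours; results are reported as percent growth, with values below 10 considered active.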 Unmarked numbers belong to inactive results. The source made the active and inactive calls.

tested on: UO-31 renal; assay: NCI-60 one-dose screen, 48 h (100 = growth as untreated, 0 = no growth, -100 = all killed); conditions: 10 µM unless noted
Procedure: Growth inhibition of the UO-31 human tumor cell line is measured as a screen for anti-cancer activity. Cells are grown in 96 well plates and exposed to the test compound for 48 hours. Compounds are tested at a single concentration, which is 10^-5 M for most compounds. The reported endpoint is percent growth (GI% or GIPRCNT), where numbers from 0 - 100% represent growth inhibition, and numbers from -100% - 0 represent cell death. For example, a value of 40 represents 60% growth inhibition. A value of 0 means no net growth occurred over the course of the experiment. A value of -40 indicates 40% of cells at the beginning of the experiment died by the end of the experiment. A value of -100 means all cells are dead at the end of the experiment.
NCI-60 Human Tumor Cell Lines Screen was performed using the standard one-dose NCI protocol, which is described in more detail at https://dtp.cancer.gov/discovery_development/nci-60/default.htm.
Compounds with GIPRCNT values below 10 were considered active. Activity score was based on GIPRCNT using the following formula: […]
Score is 0 for GIPRCNT values of 100 or above, 50 for GIPRCNT values of 0, and 100 for GIPRCNT values of -100.

How did the growth turn out when Fc1ccc(-c2nn3c(-c4cc(C(F)(F)F)cc(C(F)(F)F)c4)nnc3s2)cc1 was run?
Its growth is 29.2%.

With Cc1ccccc1NC(=O)N/C(N)=N/c1nc2ccccc2s1 as the compound, how does the growth read?
Its growth is 54.6%.

O=C(NN1C(=O)c2cc(C(=O)O)c(C(=O)O)cc2C1=O)c1ccncc1 was tested. Which growth did it give?
Its growth is 112%.

Which growth does the source give for CC1CN(CC(O)c2ccc(Br)cc2)CCO1 (stereo not given) here?
Its growth is 85.4%.

For O=CNc1ccc2c(c1)Cc1cc([N+](=O)[O-])ccc1-2, which growth is on record?
Its growth is 33.3%.

How did the growth turn out when O=C(NCCCl)NCCN1c2nc3ccccc3cc2Sc2cc3ccccc3nc21 was run?
The growth was -5.97% (active).

For O=C(N/N=C/c1cccc([N+](=O)[O-])c1)c1ccc(Br)o1, which growth is on record?
Its growth is -25.2% (active).

Which growth does the source give for CCCCCc1c(C)[nH]c(/C=C2\N=C(c3ccc[nH]3)C=C2Oc2ccc(Cl)cc2)c1C here?
The growth was -53% [100 µM] (active).

With O=c1ccn(C2CC=C(CO)O2)c(=O)[nH]1 (stereo not given) as the compound, how does the growth read?
The growth was 110%.

For C/C(=C\CCc1ccoc1)CC/C=C(\C)CCCNc1ccc(F)cc1, which growth is on record?
Its growth is 54.6%.

Which growth does the source give for Cc1cc(=O)oc2cc(OCCn3c(C)nn(-c4ccc(Cl)cc4)c3=O)ccc12 here?
The growth was 42.8%.

For CCN(CC)CCOCC[C@H]1CC[C@H]2[C@@H]3[C@H](C)Cc4cc(OS(N)(=O)=O)ccc4[C@H]3CC[C@]12C, which growth is on record?
Its growth is -80.8% (active).

For C[C@]12CCC(=O)C=C1CCC1C2[C@@H](O)C[C@@]2(C)C1CC[C@]2(O)C(=O)COC(=O)CCC(=O)O (stereo not given in full), which growth is on record?
The growth was 84.1%.

How did the growth turn out when Nc1ccc2c(c1Br)Cc1ccccc1-2 was run?
The growth was 54.4%.

Which growth does the source give for CSc1nc2nc3c(c(-c4ccc(C)cc4)c2c(=O)[nH]1)CN(C)C/C3=C\c1ccc(C)cc1 here?
Its growth is 86.1%.

With N=C1c2nc3n(c2C(=O)c2nc4n(c21)CCCCC4)CCCCC3 as the compound, how does the growth read?
The growth was 83.6%.

How did the growth turn out when CN(C)CCC(=O)Nc1ccc(-n2cc(-c3cccc(NC(=S)Nc4cccc(-c5cn(-c6ccc(NC(=O)CCN(C)C)cc6)nn5)c4)c3)nn2)cc1 was run?
Its growth is 135%.

For OC(c1cc(-c2cccc(Cl)c2)nc2ccccc12)C1CCCCN1 (stereo not given), which growth is on record?
Its growth is -44.8% (active).

With O=C(COc1cccc(/C=C2\Cc3ccccc3C2=O)c1)c1ccc(Cl)cc1 as the compound, how does the growth read?
Its growth is 18.5%.

How did the growth turn out when COC(=O)[C@H](CCCCNC(=O)OCc1ccccc1)NC(=O)[C@@H](NC(=O)Nc1cc(C(F)(F)F)cc(C(F)(F)F)c1)C(C)C was run?
The growth was -88.6% [100 µM] (active).

For CCCCCCCSc1ncnc2[nH]ncc12, which growth is on record?
The growth was 60.6%.

Oc1ccccc1/C=N/N1CCCCCC1 was tested. Which growth did it give?
Its growth is 83.1%.

How did the growth turn out when COc1ccc(C(=O)/C=C/c2ccc(C)cc2)cc1OC was run?
Its growth is -12% (active).

With CSc1nc2nc3c(nc2c(=O)n1C)C(=O)c1ccccc1C3=O as the compound, how does the growth read?
The growth was -86.1% (active).

CCCCc1ccc(C(N)=O)nc1 was tested. Which growth did it give?
The growth was 88.7%.

c1ccc2nc(Cn3c[n+](Cc4ccc5ccccc5n4)c4ccccc43)ccc2c1 was tested. Which growth did it give?
Its growth is 79.5%.

With COc1ccc(C2=NN(C(N)=S)C(c3ccc4c(c3)OCO4)C2)cc1 (stereo not given) as the compound, how does the growth read?
Its growth is -7.08% (active).

How did the growth turn out when CC(=O)OCC(=O)[C@@]1(O)CC[C@H]2[C@@H]3CCC4=CC(=O)CC[C@]4(C)[C@@]3(F)[C@@H](O)C[C@@]21C was run?
The growth was 82.5%.

Which growth does the source give for COc1ccc([N+](=O)[O-])c(S(=O)(=O)c2ccc(Cl)cc2)n1 here?
Its growth is 51.7%.

How did the growth turn out when COc1ccc2c(=O)c(OC)c(-c3cc(OC)c(OC)c(OC)c3)oc2c1 was run?
Its growth is -82.5% (active).

For Cc1cn(C(C=O)OC(C=O)CO)c(=O)[nH]c1=O (stereo not given), which growth is on record?
Its growth is 88.6%.

With COC(=O)CC1=C(c2ccc([N+](=O)[O-])cc2)CCC1=O as the compound, how does the growth read?
Its growth is 80.5%.

For O=c1[nH]c(SCc2ccccc2)nc2nc(Nc3ccc(NC(=S)Nc4ccccc4)cc3)nc(-c3ccc(O)cc3O)c12, which growth is on record?
The growth was 107%.

Which growth does the source give for Clc1ccc(C2c3ccccc3-c3nccn32)c(Cl)c1 (stereo not given) here?
The growth was 80.1%.

With COc1cnc2c(c1)C(=O)c1c-2n(CCCn2ccnc2)c(=O)c2cc(F)ccc12 as the compound, how does the growth read?
The growth was -77.5% (active).

For COc1ccc(-n2cnc3cc(C(=O)N4CCCCC4)ccc32)cc1, which growth is on record?
Its growth is 97.4%.

Which growth does the source give for COc1cc(/C=C/c2cc(/C=C/c3ccc(O)c(OC)c3)n(C(=O)c3ccc(Cl)cc3)n2)ccc1O here?
Its growth is 0.559% (active).

How did the growth turn out when CCN(CC)c1ccc(C(=C2C=CC(=[N+](CC)Cc3cccc(S(=O)(=O)O)c3)C=C2)c2ccc(N(CC)Cc3cccc(S(=O)(=O)O)c3)cc2)cc1 was run?
Its growth is 45.4%.

With CCOc1cc(CCNS(=O)(=O)c2ccc(C)cc2)c(C(C)=O)cc1OCC as the compound, how does the growth read?
Its growth is -69.9% [100 µM] (active).

With CCCn1c(N)c(C(=O)CNc2ccc(I)cc2)c(=O)[nH]c1=O as the compound, how does the growth read?
The growth was 30.1%.
